Data as given in PubChem BioAssay AID1159580 (chemical genetic matrix, 2015).
Where “and” joins values, the source holds several entries; their conditions need not be identical. Equal entries are not always repeated. The whole screen tested about 5,500 compounds, of which about 2,000 (36%) were called active. About 18% were inconclusive and are not listed. Rule as the data show it: active = normalized growth mostly below about 0.91 (no sharp cut-off); inconclusive = no clear call, values can overlap the other calls; inactive = mostly above about 0.92. The list shows a part of the results.

Assay: chemical genetic growth profiling, strain panel (AID 1159580);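 also: tested at 20 µM; growth read once vehicle control cultures reached saturation at 30 °C; 1 = growth at the plate median or of vehicle wells; lower values mean less growth of the strain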
Settings: S. cerevisiae deletion strains, growth OD

Measured: normalized growth

CC(=O)Nc1ccccc1
inactive: locus YAL021C, strain ccr4, hits give low values 0.971 | locus YAL026C, strain drs2, hits give low values 0.977 | locus YAL030W, strain snc1, hits give low values 0.972 | locus YBL061C, strain skt5, hits give low values 0.962 | locus YBR009C, strain hhf1, hits give low values 0.977 | locus YBR021W, strain FUR4, hits give low values 1.02 | locus YBR023C, strain chs3, hits give low values 0.961 | locus YBR171W, strain sec66, hits give low values 0.965 | locus YBR229C, strain ROT2, hits give low values 0.957 | locus YBR231C, strain swc5, hits give low values 0.963 | locus YBR279W, strain paf1, hits give low values 0.981 | locus YCL011C, strain gbp2, hits give low values 0.962 | locus YCL016C, strain dcc1, hits give low values 0.966 | locus YCL029C, strain bik1, hits give low values 0.983 | locus YCL061C, strain MRC1, hits give low values 0.987 | locus YCL069W, strain vba3, hits give low values 0.962 | locus YCR088W, strain abp1, hits give low values 0.976 | locus YDL005C, strain med2, hits give low values 0.98 | locus YDL035C, strain GPR1, hits give low values 0.987 | locus YDL040C, strain nat1, hits give low values 0.97 | locus YDL074C, strain BRE1, hits give low values 0.963 | locus YDL101C, strain DUN1, hits give low values 0.98 | locus YDL134C, strain PPH21, hits give low values 1.02 | locus YDL185W, strain tfp1, hits give low values 0.986 | locus YDL192W, strain arf1, hits give low values 0.985 | locus YDR001C, strain nth1, hits give low values 0.974 | locus YDR069C, strain doa4, hits give low values 0.959 | locus YDR101C, strain arx1, hits give low values 0.982 | locus YDR137W, strain rgp1, hits give low values 1.01 | locus YDR150W, strain NUM1, hits give low values 0.983 | locus YDR159W, strain sac3, hits give low values 0.977 | locus YDR162C, strain NBP2, hits give low values 0.995 | locus YDR195W, strain ref2 0.935 | locus YDR297W, strain sur2, hits give low values 0.975 | locus YDR318W, strain mcm21, hits give low values 0.999 | locus YDR334W, strain swr1, hits give low values 0.956 | locus YDR335W, strain msn5, hits give low values 0.982 | locus YDR388W, hits give low values 0.986 | locus YDR392W, strain spt3, hits give low values 0.993 | locus YDR502C, strain sam2, hits give low values 0.989 | locus YEL003W, strain gim4, hits give low values 0.973 | locus YEL037C, strain rad23, hits give low values 0.972 | locus YEL061C, strain CIN8 (second series), hits give low values 0.962 | locus YEL061C, strain CIN8, hits give low values 0.975 | locus YER015W, strain faa2, hits give low values 0.977 | locus YER016W, strain bim1, hits give low values 0.973 | locus YER110C, hits give low values 0.977 | locus YER111C, strain swi4, hits give low values 0.972 | locus YER155C, strain BEM2 (second series), hits give low values 0.981 | locus YER155C, strain BEM2, hits give low values 0.999 | locus YER167W, strain BCK2, hits give low values 0.999 | locus YFR010W, strain ubp6, hits give low values 0.96 | locus YGL078C, strain dbp3, hits give low values 0.99 | locus YGL086W, strain mad1, hits give low values 0.981 | locus YGL167C, strain pmr1, hits give low values 0.947 | locus YGL173C, strain kem1, hits give low values 0.967 | locus YGL227W, strain vid30, hits give low values 0.966 | locus YGL240W, strain doc1, hits give low values 0.965 | locus YGL248W, strain PDE1, hits give low values 0.976 | locus YGL253W, strain hxk2, hits give low values 0.982 | locus YGR135W, strain pre9, hits give low values 1 | locus YGR229C, strain SMI1, hits give low values 0.973 | locus YGR252W, strain gcn5, hits give low values 0.968 | locus YHR013C, strain ard1, hits give low values 0.942 | locus YHR027C, strain rpn1, hits give low values 0.973 | locus YHR030C, strain SLT2, hits give low values 0.991 and 0.975 | locus YHR079C, strain IRE1 (second series), hits give low values 0.99 | locus YHR079C, strain IRE1, hits give low values 0.969 | locus YHR094C, strain hxt1, hits give low values 0.988 | locus YHR129C, strain ARP1, hits give low values 0.993 | locus YHR142W, strain chs7, hits give low values 0.963 | locus YHR200W, strain rpn10, hits give low values 0.986 | locus YIL066C, strain RNR3, hits give low values 0.968 | locus YIL073C, strain SPO22, hits give low values 1.03 | locus YIL125W, strain kgd1, hits give low values 0.983 | locus YIR030C, strain dcg1, hits give low values 0.988 | locus YJL092W, strain hpr5, hits give low values 0.977 | locus YJL095W, strain BCK1 (second series), hits give low values 0.966 | locus YJL095W, strain BCK1, hits give low values 0.98 and 0.984 | locus YJL115W, strain asf1, hits give low values 0.951 | locus YJL129C, strain trk1, hits give low values 0.981 | locus YJL134W, strain LCB3, hits give low values 0.992 | locus YJL154C, strain vps35, hits give low values 0.975 | locus YJL164C, strain tpk1, hits give low values 0.963 | locus YJL166W, strain qcr8, hits give low values 0.976 | locus YJL168C, strain set2, hits give low values 0.978 | locus YJL187C, strain SWE1 (second series), hits give low values 0.965 | locus YJL187C, strain SWE1, hits give low values 0.972 | locus YJR043C, strain POL32, hits give low values 0.968
